# Gli-Sufu block: antagonists of Gli-Sufu signaling; AID 588413; inhibition, % at 5 µM; actives 0.74% (n = 340,000); Sufu-KO-LIGHT fibroblasts, Gli luciferase reporter luminescence;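 active means inhibition above about 55%, limit read from the data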
# FXN GAA850 act: frataxin GAA850 promoter activation; AID 540364; HEK293 lucGAA850 FXN promoter luciferase reporter, 24 h; percent of 10 µM SAHA response; actives 0.56% (n = 360,000); activation, % at 6 µM;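 active means activation above the average of all compounds screened plus 3 SD, cutoff fixed separately per campaign, cut at about 7.5% in these data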
# GalR3 antag: blocks the human galanin receptor 3; O60755; HEK293 GalR3-CNG cAMP membrane potential fluorescence; galR3 body fused to GalR1 C-terminus; inhibition, % at 3 µM; actives 0.44% (n = 360,000); AID 651719;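 active means inhibition above the screen-wide average plus 3 SD, cut at about 13% in these data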;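 further: forskolin and galanin both at EC90 stimulate the cells; cAMP rise reported by CNG channel membrane potential dye signal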
# Target sequence (O60755 1-299 limits assumed): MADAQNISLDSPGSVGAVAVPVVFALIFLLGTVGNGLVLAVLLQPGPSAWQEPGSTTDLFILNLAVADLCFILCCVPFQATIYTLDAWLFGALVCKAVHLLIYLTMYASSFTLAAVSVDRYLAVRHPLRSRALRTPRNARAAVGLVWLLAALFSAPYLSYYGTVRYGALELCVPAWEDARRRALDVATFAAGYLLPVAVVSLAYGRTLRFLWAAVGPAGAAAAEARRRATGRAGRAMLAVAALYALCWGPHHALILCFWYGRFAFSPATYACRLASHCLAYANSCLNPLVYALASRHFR
# NR2F2 inh: blocks human COUP-TFII nuclear receptor | P24468 | HEK293T NGFI-A luciferase reporter, luminescence | inhibition, % at 8.6 µM | actives 0.7% (n = 370,000);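 active means inhibition above a per-plate cutoff, mean inhibition of test wells between control levels plus 3 SD, cut at about 38% in these data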;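 further: cells cotransfected with COUP-TFII expression vector driving the NGFI-A reporter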
# SMARCA2 activ: increases SMARCA2 function in MMTV reporter cells. MG213 cells, MMTV-luciferase reporter, dexamethasone, overnight. activation, % at 9.1 µM. actives 1% (n = 370,000). AID 652017; in the data active means activation above about 7.8%
# H9c2 protect: protects H9c2 cardiomyocytes from peroxide injury; H2O2 injury protection, ATPLite, 2 h; protection from H2O2 cell death, % at 20 µM; actives 0.63% (n = 360,000);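 active means compounds giving at least 50% protection of heart cells from peroxide-induced death in the single-dose screen, raw or plate-pattern-corrected value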
# Gli antag conf: confirmation of Gli-SUFU pathway antagonists; AID 602428; shares compounds with Gli-Sufu block; Sufu-KO-LIGHT cells, Gli luciferase reporter, luminescence; inhibition, % at 5 µM; actives 40% (n = 2,500);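 active means mean inhibition at 5 µM reaching about 45%, limit read from the data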
# Gli cytotox: cytotoxicity counter-screen for Gli-SUFU antagonists; AID 651994; cytotoxicity, % at 5 µM; Sufu-KO-LIGHT cells cytotoxicity, ATP luminescence; shares compounds with Gli-Sufu block; actives 32% (n = 2,500);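 active means mean cytotoxicity at 5 µM above about 25%, limit read from the data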;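 further: cells exposed to compound overnight for roughly 16 to 18 hours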
# Wnt3a counter: counter-screen for Gli-SUFU antagonists: Wnt3a reporter inhibition; actives 20% (n = 2,500); shares compounds with Gli-Sufu block; inhibition, % at 6.25 µM; Wnt-LIGHT cells, Wnt3a-driven luciferase reporter, luminescence;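 active means mean inhibition above about 25%, limit read from the data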
# Hits are given with their value; i = inactive; nt = not tested or not shown. Only some compounds are listed: those with a hit (about 3.4% of all), similar ones and a draw of the others.
SMILES,Gli-Sufu block,FXN GAA850 act,GalR3 antag,NR2F2 inh,SMARCA2 activ,H9c2 protect,Gli antag conf,Gli cytotox,Wnt3a counter
CCOC(=O)CCC(=O)N(CCN(C(=O)CCC(=O)OCC)c1ccccc1)c1ccccc1,i,i,i,i,i,i,nt,nt,nt
COc1ccc(N(CC(=O)NC2CCCCCC2)S(=O)(=O)c2c(C)nn(C)c2C)cc1,i,i,i,i,i,i,i,i,i
Cc1ccc(S(=O)(=O)N(C)C)cc1NC(=O)CCNC(=O)c1ccccc1Cl,i,i,i,i,i,i,nt,nt,nt
COc1ccc2[nH]c(=O)c(COC(=O)c3cccs3)cc2c1,i,i,i,i,i,i,nt,nt,nt
Nc1cc2c(cc1Br)[nH]c(=O)c1ccccc12,i,i,i,i,i,i,nt,nt,nt
CCCCCCSc1nnc(N)s1,i,i,i,i,i,i,nt,nt,nt
Cc1cc(NC(=O)C2=C(O)c3ccccc3S(=O)(=O)N2C)no1,62,i,nt,i,i,i,i,28,i
CCOc1ccc(-c2nc(CSCC(=O)NCC3CCCO3)c(C)o2)cc1 (centres undefined),89,i,i,i,i,i,89,i,i
COC(=O)[C@]12CCCCC=C1N(Cc1ccc3c(c1)OCO3)C(=O)[C@H](CC(=O)NCC1CCCCC1)C2,nt,nt,i,i,i,nt,nt,nt,nt
CCOC(=O)C1(C)CCN1C(=O)c1cc(F)cc(F)c1 (centres undefined),nt,i,i,i,i,i,nt,nt,nt
CCOC(=O)C1(CCc2ccccc2)CCN(Cc2cc(OC)c(OC)cc2OC)CC1,60,i,i,i,i,i,i,i,i
COc1ccccc1OCc1nc2ccccc2[nH]1,i,i,i,i,i,i,nt,nt,nt
O=C(Nc1cc(Sc2ccccn2)cc([N+](=O)[O-])c1)c1ccc([N+](=O)[O-])cc1,i,i,i,i,i,i,i,26.5,i
C[C@H]1[C@@H](NC(=O)c2ccc(Cl)cc2)CC[C@@]23CCCN2C(=O)CCC[C@@H]13,nt,nt,nt,i,nt,nt,nt,nt,nt
CCN(CC)CCCNC(=O)c1cn(C(C)c2ccccc2)nn1 (centres undefined),nt,nt,nt,i,i,nt,nt,nt,nt
CC[N+]1=C(C)C(C)(C)c2cc(C)ccc21,57,i,i,i,i,i,45,i,i
Cc1cc(NC(=O)CSCC(=O)Nc2ccccc2Oc2ccccc2)no1,i,i,i,i,i,i,nt,nt,nt
CCOc1ccccc1NC(=O)c1oc2ccccc2c1NC(=O)C1CC1,i,i,i,i,i,i,nt,nt,nt
CCNC(=O)C1(C)CCCN(Cc2cc(-c3ccccc3)n(C)n2)C1 (centres undefined),nt,i,i,i,i,i,nt,nt,nt
CC(C)(C)NC(=O)C(C1CC1)n1c(=O)c(-c2ccccc2)nc2ccccc21 (centres undefined),nt,nt,i,i,i,nt,nt,nt,nt
Cc1cc(C)c(Cn2cnc(-c3ccc([N+](=O)[O-])cc3)c2)c(C)c1,55.4,i,i,i,i,i,i,27.8,i
O=C(NCc1cccs1)c1cnc(Cl)c(Cl)c1,i,i,i,i,i,i,nt,nt,nt
Cc1csc(=O)n1CC(=O)OCC(=O)Nc1cc(Cl)ccc1[N+](=O)[O-],i,i,i,i,i,i,nt,nt,nt
Cc1cc(/C=N/n2cnnc2)c(C)n1-c1ccc(OCc2ccccc2F)cc1,60.4,i,i,i,i,i,68.0,26.9,27.3
COc1ccc(N2CCN(C(C)C(=O)N3CC(C)OC(C)C3)CC2)cc1 (centres undefined),i,i,i,i,i,i,i,i,i
SMILES,Gli-Sufu block,FXN GAA850 act,GalR3 antag,NR2F2 inh,SMARCA2 activ,H9c2 protect,Gli antag conf,Gli cytotox,Wnt3a counter
O=C(NCc1ccc(F)cc1)c1cccc2c1C(=O)c1ccc(Cl)cc1S2(=O)=O,nt,nt,i,i,i,nt,nt,nt,nt
Cc1cc(C(=O)COC(=O)c2ccc3c(c2)OCO3)c(C)n1Cc1cccs1,i,i,i,i,i,i,nt,nt,nt
O=C(N/N=C/c1ccc(F)cc1)c1cc(-c2ccc3c(c2)OCO3)n[nH]1,i,i,i,i,i,i,nt,nt,nt
O=C(Nc1ccc2oc(-c3ccccc3F)nc2c1)c1ccc2c(c1)OCCO2,i,i,i,i,i,i,i,i,i
COC(=O)[C@]1(Cc2ccccc2)N[C@H](c2ccc(-c3ccc4c(c3)OCO4)cc2)[C@@H]2C(=O)N(C)C(=O)[C@@H]21,i,i,i,i,i,i,nt,nt,nt
CN(C(=O)Cn1nc(Cl)ccc1=O)C1CCCN(Cc2ccccc2F)C1 (centres undefined),i,i,i,i,i,i,nt,nt,nt
COC(=O)c1sc(N)c(C(=O)OC)c1CSc1nnnn1C,99.2,i,i,i,i,i,i,i,i
O=[N+]([O-])c1ccc2ncnc(N3CCN(Cc4ccc5c(c4)OCO5)CC3)c2c1,68,i,i,i,i,i,i,26,i
Cn1c(CSCc2ccc(F)cc2)nnc1SCC(=O)Nc1nccs1,61,i,i,i,i,i,i,i,i
O=C(Nc1ccc(F)cc1)OCc1cn(Cc2c(F)cccc2F)nn1,nt,nt,nt,i,i,nt,nt,nt,nt
COc1ccc(/C=N/NC(=O)c2nc(-c3ccccc3)n(-c3ccccc3)n2)cc1,i,i,i,i,i,i,nt,nt,nt
COc1cccc(-c2ccc(SCC(=O)c3ccccc3)nn2)c1,55.3,i,i,i,i,i,i,i,i
CCCOc1ccc(Br)cc1/C=N/NC(=O)c1cc(OC)c(OC)c(OC)c1,i,i,i,i,i,i,nt,nt,nt
O=C(OC12CCCN(C1)/C(=C/c1ccncc1)C2)c1ccc(Cl)cc1 (centres undefined),nt,nt,nt,i,i,nt,nt,nt,nt
CC(Sc1nc2ccccc2c(=O)n1C)C(=O)NC1CCCCC1C (centres undefined),59,i,nt,nt,nt,i,55,i,i
CC1(C)CC2CC(C)(CN2c2ncnc3ccccc23)C1 (centres undefined),i,i,i,i,i,i,i,i,i
Cc1ccc(C[n+]2cc(-c3ccc(Cl)cc3)n3c2CCC3)cc1,76.8,i,i,i,i,i,79.0,32.4,i
CCN1/C(=C\C(=S)Nc2ccccc2)Sc2ccccc21,i,i,i,i,i,i,55,i,i
CC(=O)c1cccc(NS(=O)(=O)c2ccc(N/C=C\C(=O)c3ccc(C)cc3)cc2)c1,i,i,i,i,i,i,nt,nt,nt
COc1cc(NC(=O)c2cc(C)on2)c(OC)cc1Cl,nt,nt,nt,i,nt,nt,nt,nt,nt
Brc1ccc(-c2csc(N3CCOCC3)n2)cc1,i,i,i,i,i,i,nt,nt,nt
